# MPTP block: permeability transition pore inhibition; 360,000 compounds, 1.4% hits; inhibition, % at 10 µM; isolated mouse mitochondria, Ca2+ swelling absorbance, 30 min;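 active = inhibition of 50% or more, scaled per plate between neutral and stimulator controls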;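 also: 0% = DMSO wells given calcium and 100% = 1 mM EGTA wells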
# Mdm2 MdmX PPI: human Mdm2/MdmX binding inhibition. O15151+Q00987. SaOS-2 split-luciferase Mdm2/MdmX complementation, luminescence. inhibition, % at 8 µM. 330,000 compounds, 3% hits;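 active = inhibition of at least 50% at 8 µM in the primary screen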
# Target sequence (O15151 whole entry, looked up): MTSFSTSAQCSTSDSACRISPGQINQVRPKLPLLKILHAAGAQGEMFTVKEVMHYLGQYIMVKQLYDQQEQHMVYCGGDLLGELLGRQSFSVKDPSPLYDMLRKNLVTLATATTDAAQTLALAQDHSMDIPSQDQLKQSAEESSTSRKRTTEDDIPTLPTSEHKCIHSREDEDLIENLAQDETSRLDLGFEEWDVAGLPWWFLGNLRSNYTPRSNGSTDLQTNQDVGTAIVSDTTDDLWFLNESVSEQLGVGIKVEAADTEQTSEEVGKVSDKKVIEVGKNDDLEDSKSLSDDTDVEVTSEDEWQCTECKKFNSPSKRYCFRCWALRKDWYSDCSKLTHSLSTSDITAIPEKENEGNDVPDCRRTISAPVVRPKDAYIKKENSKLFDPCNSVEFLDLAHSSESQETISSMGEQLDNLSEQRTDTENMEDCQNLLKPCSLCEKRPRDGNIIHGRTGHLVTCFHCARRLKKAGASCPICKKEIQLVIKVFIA
# Target sequence (Q00987 whole entry, looked up): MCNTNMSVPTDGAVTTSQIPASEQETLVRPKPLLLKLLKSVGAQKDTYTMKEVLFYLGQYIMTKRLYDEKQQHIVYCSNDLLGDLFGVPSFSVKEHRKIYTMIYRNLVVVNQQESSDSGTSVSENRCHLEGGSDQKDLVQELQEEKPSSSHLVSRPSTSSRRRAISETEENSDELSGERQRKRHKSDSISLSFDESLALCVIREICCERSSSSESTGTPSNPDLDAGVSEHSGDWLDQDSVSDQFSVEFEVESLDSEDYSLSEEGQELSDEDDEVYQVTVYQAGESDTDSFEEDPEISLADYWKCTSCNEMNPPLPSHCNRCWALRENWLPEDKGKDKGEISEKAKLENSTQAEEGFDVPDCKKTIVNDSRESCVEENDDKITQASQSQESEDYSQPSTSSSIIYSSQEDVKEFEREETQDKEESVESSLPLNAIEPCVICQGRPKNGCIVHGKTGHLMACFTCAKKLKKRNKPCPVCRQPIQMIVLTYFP
# CSC inhib: blocks cancer stem cells | cancer stem cell-like cells viability, luminescence | inhibition, % at 7.5 µM | 300,000 compounds, 1.1% hits | AID 2717; in the data active = inhibition above about 75%; tested in HMLE shEcad cells
# Beta apoptosis: blocks beta cell apoptosis. AID 435005. 300,000 compounds, 0.8% hits. INS-1E cytokine-induced death, ATP luminescence, 48 h; percent of positive-control rescue, neutral wells zero. protection from apoptosis, % (no concentration beside the values);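 active = Every replicate reaches about 75%, or at least half do and their mean reaches it too, limit read from the data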;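 also: 0% = cytokine-treated negative control wells and 100% = positive control rescue; higher means more ATP so stronger rescue from cytokine killing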
# Calb FLC: affects C. albicans growth with fluconazole | growth inhibition, % (test concentration not listed) | C. albicans CaCi-2 (fluconazole-resistant clinical isolate) + fluconazole, Alamar Blue growth, 48 h | 300,000 compounds, 0.57% hits | AID 1979;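 active = growth inhibition above about 58% in most replicates, limit read from the data, passing the limit was not always enough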;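 also: all wells also contain fluconazole at 8 µg/ml as a sub-toxic cotreatment; 0% = median of DMSO wells and 100% = median of geldanamycin control wells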
# Mdm2-MdmX conf: human Mdm2/MdmX binding inhibition, confirmed; 10,000 compounds, 55% hits; inhibition, % at 8 µM; luminescent assay; AID 489028; shares compounds with Mdm2 MdmX PPI; in the data active = inhibition above about 40%
# Full FLuc ctr: inhibits full-length luciferase, flagging false Mdm2/MdmX hits. shares compounds with Mdm2 MdmX PPI. SaOS-2 full-length luciferase counterscreen, luminescence. inhibition, % at 8 µM. 6,200 compounds, 77% hits. AID 504607;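 active = mean inhibition at 8 µM reaching about 37%, which flags the compound as non-specific, limit read from the data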;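 also: p53-null SaOS-2 cells with luciferase driven by a doxycycline-inducible promoter; compound on cells about two nights before reading with doxycycline added after day one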
# The depositor's hits bear a star; · = no result shown. Hits are enriched below; roughly 4.8% of the tested compounds scored in any of these assays.
SMILES,MPTP block,Mdm2 MdmX PPI,CSC inhib,Beta apoptosis,Calb FLC,Mdm2-MdmX conf,Full FLuc ctr
COc1cc2c(cc1O)C[C@H]1c3c(cc(O)c(OC)c3-2)CCN1C,-1,12,-10,-3,·,·,·
O=C1Nc2cc(C(=O)N3CCC4(CC3)OCCO4)ccc2S/C1=C\c1ccccc1,0,61*,52,17,-14,50*,66*
COc1ccc(CCNC(=O)c2c(N)n(CCN3CCOCC3)c3nc4ccccc4nc23)cc1,-2,76*,42,1,-6,8,·
COC(=O)C1=C(c2ccc(F)cc2OCc2ccccc2)C[C@@H]2CC[C@H]1N2C(=O)NCc1ccccc1,0,14,24,5,·,·,·
N=C1c2ccccc2CN1c1cccc([N+](=O)[O-])c1,-1,-4,-12,-2,7,·,·
O=C1NCN(c2ccccc2)C12CCN(C(c1nnnn1C1CCCCC1)C1CC1)CC2 (configuration not stated),1,·,·,·,·,·,·
N#CC(C#N)=C(N)c1cccnc1,1,55*,5,·,-2,-24,·
O=C(NCC1=C(c2ccc3ccccc3c2)C[C@@H]2CC[C@H]1N2Cc1ccco1)c1ccc([N+](=O)[O-])cc1,-2,·,·,·,·,·,·
CCOC(=O)c1ccc(-[n+]2c(-c3ccccc3)cc(-c3ccccc3)cc2-c2ccccc2)cc1,·,93*,11,123*,39,61*,24
FC(F)(F)c1ccc2c(c1)N(CCCN1CCN(CCCl)CC1)c1ccccc1S2,14,61*,44,4,-10,23,·
N[C@@H](Cc1ccc(N(CCCl)CCCl)cc1)C(=O)O,-1,68*,30,11,·,40,36*
Cc1ccc(C(O)(C(=O)OC(C)C)C(O)c2ccccc2)cc1 (configuration not stated),-1,·,·,·,·,·,·
C/C=C(\C)C(=O)OC1C(C)=C2C(C1OC(=O)CCCCC)C(C)(OC(C)=O)CC(OC(=O)CCC)C1(O)C2OC(=O)C1(C)O (configuration not stated),·,82*,101*,107*,24,64*,24
COC(=O)C1=C(c2ccccc2OCc2ccccc2)C[C@@H]2CC[C@H]1N2C(=O)NC1CCN(Cc2ccccc2)CC1,3,51*,12,7,·,18,·
CCOC(=O)[C@]12Cc3cc(Cl)ccc3[C@H]1N(C(C)C)C(=O)c1ccccc12,-4,·,·,·,·,·,·
CCOC(=O)[C@]12Cc3ccccc3[C@H]1N(CCC(=O)OC)C(=O)c1cc(OC)ccc12,-2,·,·,·,·,·,·
CC12CCC3C(CCC4(O)CC(O)CCC34C=O)C1(O)CCC2C1=CC(=O)OC1 (configuration not stated),0,·,·,·,·,·,·
CCOc1ccc(-n2c(-c3ccoc3)nc3ccccc3c2=O)cc1,-1,-2,·,·,-13,·,·
CCOC(=O)CNC(=O)N1Cc2cc(N3CCOCC3)ccc2-n2nncc2C1,-1,·,·,·,·,·,·
CC(C)(C)n1nnnc1C(c1ccnc2ccccc12)N1CCC2(CC1)C(=O)NCN2c1ccccc1 (configuration not stated),-1,·,·,·,·,·,·
COC1=CC2[C@@H]3Cc4ccc(OC)c(O)c4[C@]2(CCN3C)CC1=O (some centres not stated),0,22,·,-9,·,·,·
Cc1ccccc1-n1c(O)c(/C=C2/C(c3ccccc3)=Nc3ccccc32)c(=O)[nH]c1=O,38,57*,67,15,-3,63*,66*
CN(Cc1cccc(-c2ccncc2)c1)C(=O)Oc1ccc([N+](=O)[O-])cc1,24,·,·,·,·,·,·
COc1cc2c(c(OC)c1OC)-c1ccc(O)cc1C(NC(C)=O)CC2 (configuration not stated),-3,·,·,·,·,·,·
CCCCN=C[C@]12CCC(O)CC1(O)CCC1[C@@H]2CC[C@]2(C)[C@H](C3C=CC(=O)O3)CCC12O (some centres not stated),0,59*,99*,-10,-1,70*,50*
SMILES,MPTP block,Mdm2 MdmX PPI,CSC inhib,Beta apoptosis,Calb FLC,Mdm2-MdmX conf,Full FLuc ctr
N=C1c2ccccc2CN1c1ccc(F)c([N+](=O)[O-])c1,1,53*,-8,3,0,30,·
C=CC[C@@H](CC/C=C/C=C/CC/C=C\[C@@H]1CSC([C@@H]2C[C@@H]2C)=N1)OC,1,56*,·,·,·,49*,114*
COc1ccc(C(c2nnnn2-c2c(C)cccc2C)N2CCC(n3c(=O)[nH]c4ccccc43)CC2)cc1 (configuration not stated),-1,·,·,·,·,·,·
COc1ccc(C2=NCc3nnc(C)n3-c3ccc(Cl)cc32)cc1Cl,0,65*,37,0,0,28,·
COC(=O)[C@@H]1N=C(c2ccc(OC)cc2)O[C@]12C(=O)N(C)c1cccc(Cl)c12,1,·,·,·,·,·,·
COc1cc(/C=C/c2nc3ccccc3c(=O)n2-c2ccccc2O)ccc1O,2,69*,-2,-1,13,18,·
CCc1cc2c(N3CCN(C)CC3)ncnc2s1,-3,-1,3,-4,-2,·,·
Cc1cccc(-n2c(O)c(/C=C3/C(c4ccccc4)=Nc4ccccc43)c(=O)[nH]c2=O)c1,24,54*,65,19,28,57*,36
Cc1c2ccncc2c(C)c2c1[nH]c1ccccc12,3,98*,109*,119*,·,92*,2
O=C(Cc1ccccc1)OCCNC(=O)c1cccnc1,-1,18,·,·,-11,·,·
CCOc1ccc(-c2c(C)n(-c3ccc(OCC)cc3)c3[n+]2CCCCC3)cc1,48,88*,34,·,87*,87*,49*
COC(=O)C1=C(c2cc3ccccc3s2)C[C@@H]2CC[C@H]1N2C(=O)NCC1CC1,2,39,-6,·,-1,·,·
O=C1NCN(c2ccccc2)C12CCN(C(c1cccc3ccccc13)c1nnnn1-c1ccc3c(c1)OCCO3)CC2 (configuration not stated),2,·,·,·,·,·,·
O=c1[nH]c(=S)[nH]c(O)c1N=Nc1ccc2c(c1)OCCO2,1,-1,8,35,-5,·,·
CCOC(=O)c1ccccc1C(=O)OCC,2,-9,-8,-11,15,·,·
COc1ccc(/C=C/C(=O)c2c(O)n(CCC3=CCCCC3)c(=O)[nH]c2=O)cc1OC,-4,69*,7,-5,6,34,·
O=C(C1CCCCC1)N1Cc2ccccc2-n2nncc2C1,0,·,·,·,·,·,·
C=CCNC(=S)N1Cc2cc(Br)ccc2-n2nncc2C1,0,·,·,·,·,·,·

# Bioassay records deposited in PubChem by several laboratories.
